In the emibetuzumab library of Makowski et al. (2022):
The other results are listed elsewhere or left out. How many sequences the whole screen found active is unknown.

B1: VH:VL chains; a variant is named by its letters at X, in order (parent)
chain 1: QVQLVQSGAEVKKPGASVKVSCKASGYTFTDYXMHWVRQAPGQGLEWMGXVNPNXXXTTYNQKFEGRVTMTTDTSTSTAYMELRSLRSDDTAVYYCARXNXLDXWGQGTTVTVSS
chain 2: DIQMTQSPSSLSASVGDRVTITCSVSSSVSSIYLHWYQQKPGKAPKLLIYSTSNLASGVPSRFSGSGSGTDFTLTISSLQPEDFATYYCQVYSGYPLTFGGGTKVEIK

Variants of: B1
Assay: yeast display scFab, FACS + sequencing
Settings: with MET
Procedure, shortened: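 Two magnetic rounds on Protein A beads coated with HGFR-Fc, followed by FACS, were used to enrich a yeast surface scFab library mutated in the heavy-chain CDRs. FACS gated the top 50% antigen-positive cells after 3 h labelling at room temperature with 1 nM HGFR-Fc and anti-Myc in PBSB plus 1% milk. Binding to the antigen was scored positive when a sequence occurred in both antigen-positive samples from deep sequencing and negative when it occurred only in the input.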

| Variant | antigen binding call |
| --- | --- |
| VTGEDAGA | no binding |
| VRERGSAV | binds |
| DTERGSLV | no binding |
| VRERGVGV | no binding |
| FRERGSAV | binds |
| YRERGAAV | binds |
| YRERGSAV | binds |
| VRERGDLV | no binding |
| VTGEADAS | no binding |
| DATGGDVA | no binding |
| DAGGAAAV | no binding |
| VEEEGDGA | no binding |
| FKGKGAWY | binds |
| VKEKGAWY | no binding |
| YRGKDAWY | binds |
| YRGKGAWY | binds |
| YKGKGAWY | binds |
| AKGGAAVY | no binding |
| AETKGALD | no binding |
| YRGKGAGY | binds |
| SKGKGAWY | binds |
| SKAGDAWY | no binding |
| YRGKDAWS | binds |
| YRGKDAAY | binds |

| Variant | antigen binding call |
| --- | --- |
| YAGKTAWS | no binding |
| SEARSDAV | no binding |
| YRRRGSLY | binds |
| YRKKGALY | binds |
| FRRRGSLY | binds |
| DRAGDDLY | no binding |
| FRAGGSLY | binds |
| VAGTGDWV | no binding |
| DKREADGA | no binding |
| VEERDAGD | no binding |
| VTEGDAGA | no binding |
| SKTRAFVA | no binding |
| YRRRGALY | binds |
| SREAAAVY | no binding |
| SRGGGVGY | no binding |
| SRAGGSLY | binds |
| DAERDSGV | no binding |
| YRARSDVF | binds |
| YRARDDVF | no binding |
| YRTGDDVF | no binding |
| YRARGAWF | binds |
| VRARGAWF | binds |
| VRGGDDWF | no binding |
| VRTEDDWF | no binding |

| Variant | antigen binding call |
| --- | --- |
| YRARGAGF | binds |
| SEGADAVA chain 1 G106S | no binding |
| VETGNDGA | no binding |
| VRAGDDVF | no binding |
| VRARGAGF | binds |
| YRARSAGF chain 1 G108D | no binding |
| VGTKGAGF | no binding |
| YRARSAGF | binds |
| DEKKADWA | no binding |
| SEEGTDGV | no binding |
| YRGRGSWY | binds |
| YKGRGYWY | binds |
| YRGRGYWY | binds |
| YKTESYWY | no binding |
| YKGRGYSY | no binding |
| YTEETDGF | no binding |
| SEARSYAV | no binding |
| SKGTDDWV | no binding |
| SAEEDDVY | no binding |
| VTGEDDGS | no binding |
| YRGKGAGF | binds |
| YRGASSGF | binds |
| YRTGTAGF | binds |
| YRGADFGF | no binding |

| Variant | antigen binding call |
| --- | --- |
| YRGGSAGF | binds |
| YRGGTFGF | no binding |
| DEAKAAVD | no binding |
| SETGGDWV | no binding |
| SREAASGV | no binding |
| STGKGSGV | no binding |
| SRGKGSGV | binds |
| YRGESSGF | binds |
| VTGTGSGF | no binding |
| VRGKGDWV | no binding |
| VTGKGDGV | no binding |
| VRGKGSGV | binds |
| VRGKGSGF | binds |
| ARGKGSGD | no binding |
| VTGTGSLV | no binding |
| DEGGTDAA | no binding |
| AAEKDDLA | no binding |
| YRAKSAVF | binds |
| YRGKSSGF | binds |
| YTGTGAVF | no binding |
| DRAGDDVF | no binding |
| FRGKGSGF | binds |
| YRGKGAVF | binds |
| YRKRSVVF chain 1 S115F | no binding |

| Variant | antigen binding call |
| --- | --- |
| YRGKGSGS | binds |
| YRGKGSGF | binds |
| YRGKGDGS | no binding |
| DARGGDGS | no binding |
| DRAGDDGA | no binding |
| DRAGDDAV | no binding |
| FRTGDDAA | binds |
| FRETDFGA | no binding |
| FRTGDAGA | binds |
| FRTGDDAV | binds |
| FRTGDDGA | binds |
| DRGGDDAA | no binding |
| FATGSDGA | no binding |
| ARAGDDAV | no binding |
| DRTGDDVA | no binding |
| DREEGDWV | no binding |
| STAEDFVV | no binding |
| YRRGGFGA | binds |
| YAGKGFGA | no binding |
| YRKRTFGA | no binding |
| YGAGDFGA | no binding |
| YRRGSFGA | binds |
| YAGRGFGA | no binding |
| YARTGFGA | binds |

| Variant | antigen binding call |
| --- | --- |
| VRRGSFGA | no binding |
| SKAGGSAD | binds |
| VKAGGDSD | no binding |
| SKKEDSAD | no binding |
| SEARSALD | no binding |
| YKAKGALD | binds |
| YKAGGALD | binds |
| SKAGGALD | binds |
| SKAGGDVD | no binding |
| VATGDDVY | no binding |
| VRAGAFSV | no binding |
| DTGTGDVF | no binding |
| VEEEGDVY | no binding |
| AKTRDDVA | no binding |
| YTTRGDGV | no binding |
| YRTRGAGV | binds |
| DRGGDAVV | no binding |
| YGTRSYGV | no binding |
| YRTGAAGV | binds |
| YRTRSAVV | binds |
| YRTRSAGV | binds |
| DTGTGSGA | no binding |
| VEGTGAGD | no binding |
| YTKRSAVV | no binding |

| Variant | antigen binding call |
| --- | --- |
| YRKGGAVV | binds |
| DGGKNAVV | no binding |
| DAGKGAVV | no binding |
| YTGTSAVV | no binding |
| YAGKNAVV | binds |
| YRKGAAVV | binds |
| YRARSSVV | binds |
| YRARSAVV | binds |
| SEARSAVV | no binding |
| VTTKSDGY | no binding |
| YATGDDGV | no binding |
| SEGGTDVV | no binding |
| VRTEDALD | binds |
| VRTEDDVD | no binding |
| VRTEDSLD | binds |
| VTTEASLD | no binding |
| VAGGDALD | no binding |
| VTGGDSGD | no binding |
| VRTEDALV | binds |
| VRTEDSGD | binds |
| VRTEDSLV | no binding |
| VRTAASGD | no binding |
| VRTEDDLV | no binding |
| DGGGNDLA chain 1 R87K | no binding |

| Variant | antigen binding call |
| --- | --- |
| VAGTGFWV | no binding |
| AGETGFSA | no binding |
| VRTRSSLD | binds |
| YKARGALS | binds |
| YRARGALS | binds |
| YRAKGALS | binds |
| YRAGGALS | binds |
| DAARGDAV | no binding |
| VEKKDYSA | no binding |
| DEGGTAVA | no binding |
| DAGGAAVS | no binding |
| DAGKGALF | no binding |
| YRAAGAGS | binds |
| FRAGGALS | binds |
| FTTRSALS | no binding |
| YRAKGALF | binds |
| YRAKGAGS | binds |
| YTGEADAS | no binding |
| SAERSAAF | no binding |
| DAGGASSA | no binding |
| SEEEGSGV | no binding |
| YRERGALS | binds |
| YTTGGYLV | no binding |
| YRGGDDLV | no binding |

| Variant | antigen binding call |
| --- | --- |
| YRGGDYLV | binds |
| YRGGDYSV | no binding |
| YEGGGDLV | no binding |
| YRGGGYLV | binds |
| DETEGDVF | no binding |
| VKGEGDVY | no binding |
| VEERDDWF | no binding |
| SEARSSLA | no binding |
| SRGGSALA | binds |
| SRGGAAWA | no binding |
| SETGAALD | no binding |
| SEARSDLA | no binding |
| SRGKGDAD | no binding |
| SAGGGAGD | no binding |
| SRGGGALD | binds |
| SRGGDDVA | no binding |
| SEARSALA | binds |
| SRGKGALD | binds |
| DGGRGDGA | no binding |
